The supplement of paper PMC10127200
Counter-ions that a name gives are not always drawn.

Assays:
Test in all cases: Euclidean distance of Cell Painting phenotypic profile (signed KS, 77 features) to DMSO centroid (dimensionless distance); 5 or 10 uM (library dependent); higher = stronger phenotypic change vs DMSO (phenoactivity)
Settings in all cases: 48 h
786-O = system: 786-O
How it was run: (§1)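 Phenoactivity is computed as Euclidean distance to the median vehicle profile. The profiles, drawn from 77 Harmony features scored as signed Kolmogorov-Smirnov statistics versus same-plate vehicle wells, were corrected for plate position, correlation-weighted and replicate-averaged at the top dose. Stained cells were imaged confocally at 20X (9 fields/well) after 48 h with library compounds at 10 or 5 uM, 0.1% DMSO final, in five cancer lines and a healthy fibroblast line.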

A549 = system: A549
How it was run: as §1

DU145 = system: DU145
How it was run: as §1

FB = system: FB
How it was run: as §1

HEPG2 = system: HEPG2
How it was run: as §1

OVCAR4 = system: OVCAR4
How it was run: as §1

Row | Compound | Euclidean distance (786-O) | Euclidean distance (A549) | Euclidean distance (DU145) | Euclidean distance (FB) | Euclidean distance (HEPG2) | Euclidean distance (OVCAR4)
1 | CC(CCc1ccccc1)NCC(O)c1ccc(O)c(C(N)=O)c1 (stereo not given) [Labetalol HCl] | 1.08 | 0.727 | 0.701 | 1.03 | 0.361 | 1.22
2 | O=c1ccn([C@@H]2O[C@H](COP(=O)(O)OP(=O)(O)OP(=O)(O)OP(=O)(O)OC[C@H]3O[C@@H](n4ccc(=O)[nH]c4=O)[C@H](O)[C@@H]3O)[C@@H](O)[C@H]2O)c(=O)[nH]1 [Diquafosol Tetrasodium] | 0.977 | 0.68 | 0.599 | 1.1 | 0.787 | 1.2
3 | CC(=O)Nc1nc(C)c(-c2ccc(Cl)c(S(=O)(=O)NCCO)c2)s1 | 0.94 | 1.48 | 1.62 | 2.98 | 0.945 | 1.12
4 | Cc1c(O)cccc1C(=O)N[C@@H](CSc1ccccc1)[C@H](O)CN1C[C@H]2CCCC[C@H]2C[C@H]1C(=O)NC(C)(C)C [Nelfinavir Mesylate] | 1.88 | 2.45 | 1.22 | 1.59 | 1.01 | 1.16
5 | COc1cc2ncnc(Nc3ccc(F)c(Cl)c3)c2cc1OCCCN1CCOCC1 [Gefitinib (ZD1839)] | 2.03 | 2.48 | 2.47 | 1.24 | 1.6 | 1.64
6 | COc1cc(C(=O)NS(=O)(=O)c2ccccc2C)ccc1Cc1cn(C)c2ccc(NC(=O)OC3CCCC3)cc12 [Zafirlukast] | 0.974 | 1.5 | 1.22 | 1.21 | 0.548 | 1.34
7 | C[N+](C)(C)CCO.O=C([O-])C(O)C(O)C(=O)O (stereo not given) [Choline bitartrate] | 1.35 | 1.24 | 0.973 | 1.15 | 0.96 | 1.37
8 | Cc1cnc(-c2cc(N3CCN(C(=O)CCS(C)(=O)=O)CC3)ncc2Cl)c(C)c1 | 0.761 | 1.09 | 1.04 | 1.23 | 0.662 | 1.03
9 | CCCSc1nc(N[C@@H]2C[C@H]2c2ccc(F)c(F)c2)c2nnn([C@@H]3C[C@H](OCCO)[C@@H](O)[C@H]3O)c2n1 [Ticagrelor] | 0.66 | 1.41 | 1.07 | 0.885 | 0.977 | 1.37
10 | Cc1c(F)cccc1NC(=O)Nc1ccc(Cl)c(S(=O)(=O)[C@H]2CCCNC2)c1O | 1.18 | 0.479 | 0.758 | 1.15 | 0.926 | 1.49
11 | Cc1cccc(-c2[nH]c(C(C)(C)C)nc2-c2ccc3nccnc3c2)n1 | 1.56 | 1.18 | 0.741 | 0.884 | 1.48 | 0.948
12 | N=C(N)N/N=C/c1c(Cl)cccc1Cl [Guanabenz Acetate] | 1.25 | 1.29 | 1.12 | 0.609 | 0.842 | 1.77
13 | Cc1c(C(=O)NN2CCCCC2)nn(-c2ccc(Cl)cc2Cl)c1-c1ccc(Cl)cc1 [Rimonabant] | 1.92 | 1.17 | 1.04 | 0.895 | 0.664 | 1.22
14 | OC(c1cc(C(F)(F)F)nc2c(C(F)(F)F)cccc12)C1CCCCN1 (stereo not given) [Mefloquine HCl] | 2.22 | 2.49 | 1.85 | 2.46 | 4.9 | 2.05
15 | O=C(NC1CCN(CCCCC2(C(=O)NCC(F)(F)F)c3ccccc3-c3ccccc32)CC1)c1ccccc1-c1ccc(C(F)(F)F)cc1 [Lomitapide Mesylate] | 5.45 | 4.4 | 6.1 | 5.88 | 5.29 | 5.65
16 | C[C@@H](C(=O)Nc1ccc(Cl)cc1)C1CCC(c2ccnc3ccc(F)cc23)CC1 (stereo not given in full) | 1.84 | 2.05 | 1.38 | 1.29 | 1.93 | 1.69
17 | COC(=O)/C=C/C(=O)OCCN1C(=O)CCC1=O [Diroximel Fumarete] | 0.82 | 0.396 | 1.17 | 1.24 | 0.611 | 0.814
18 | Cc1cc(-c2ccccc2)nnc1NCCN1CCOCC1 [Minaprine dihydrochloride] | 0.893 | 1.02 | 0.918 | 1.32 | 0.555 | 1.06
19 | CCN1C(=O)NC(c2ccccc2)C1=O (stereo not given) [Ethotoin] | 0.868 | 0.725 | 0.615 | 0.863 | 0.528 | 1.28
20 | CCOC(=O)C1=C(COCCN)NC(C)=C(C(=O)OC)C1c1ccccc1Cl (stereo not given) [Amlodipine Besylate] | 1.08 | 0.672 | 0.871 | 1.18 | 1.64 | 1.07
21 | C[C@@H]1NC(=O)[C@@H](N)CNC(=O)[C@H](C2CCNC(=N)N2)NC(=O)/C(=C/NC(N)=O)NC(=O)[C@H](CNC(=O)CC(N)CCCN)NC1=O.N=C1NCC[C@H]([C@@H]2NC(=O)/C(=C/NC(N)=O)NC(=O)[C@H](CNC(=O)C[C@@H](N)CCCN)NC(=O)[C@H](CO)NC(=O)[C@@H](N)CNC2=O)N1 [Capreomycin Sulfate] | 0.925 | 0.995 | 1.37 | 1.11 | 0.78 | 1.14
22 | CC[C@@H](Nc1c(Nc2cccc(C(=O)N(C)C)c2O)c(=O)c1=O)c1ccc(C)o1 | 1.24 | 0.692 | 0.995 | 0.605 | 0.633 | 0.96
23 | Cn1cc(-c2ccc3nnc(C(F)(F)c4ccc5ncccc5c4)n3n2)cn1 | 0.466 | 2.03 | 0.962 | 1.2 | 0.706 | 1.08
24 | C=CC[C@@H]1/C=C(\C)C[C@H](C)C[C@H](OC)[C@H]2O[C@@](O)(C(=O)C(=O)N3CCCC[C@H]3C(=O)O[C@H](/C(C)=C/[C@@H]3CC[C@@H](O)[C@H](OC)C3)[C@H](C)[C@@H](O)CC1=O)[C@H](C)C[C@@H]2OC [Tacrolimus (FK506)] | 0.986 | 1.47 | 2.38 | 1.07 | 0.59 | 0.647
25 | CCCCC(CC)CN1CN(CC(CC)CCCC)CC(C)(N)C1 (stereo not given) [Hexetidine] | 0.942 | 4.33 | 6.71 | 2.79 | 0.954 | 5.33
